The whole screen tested about 5,500 compounds, of which about 2,000 (36%) were called active. Inconclusive results (about 18%) are left out. No stated cut-off is given here; in the data, active means normalized growth mostly below about 0.91 (no sharp cut-off); inconclusive means no clear call, values can overlap the other calls; inactive means mostly above about 0.92. The list shows a part of the results.
Experiment: chemical genetic growth profiling, strain panel (AID 1159580);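 further: tested at 20 µM; growth read once vehicle control cultures reached saturation at 30 °C; 1 = growth at the plate median or of vehicle wells; lower values mean less growth of the strain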
Details: growth OD

Measured: normalized growth

CC(=O)[C@H]1CCC2C3C[C@H](C)C4=CC(=O)CC[C@]4(C)C3[C@@H](O)C[C@@]21C (some centres undefined)
inactive: S. cerevisiae deletion strains, locus YJR075W, strain HOC1, hits give low values 0.993 | S. cerevisiae deletion strains, locus YKL009W, strain mrt4, hits give low values 0.991 | S. cerevisiae deletion strains, locus YKL068W, hits give low values 0.977 | S. cerevisiae deletion strains, locus YKL085W, strain MDH1 (second series), hits give low values 0.96 | S. cerevisiae deletion strains, locus YKL085W, strain MDH1, hits give low values 0.96 | S. cerevisiae deletion strains, locus YKL160W, strain elf1, hits give low values 0.956 | S. cerevisiae deletion strains, locus YKL190W, strain CNB1, hits give low values 0.989 | S. cerevisiae deletion strains, locus YKR001C, strain vps1, hits give low values 0.998 | S. cerevisiae deletion strains, locus YKR026C, strain gcn3, hits give low values 0.986 | S. cerevisiae deletion strains, locus YKR091W, strain srl3, hits give low values 0.977 | S. cerevisiae deletion strains, locus YLL001W, strain dnm1, hits give low values 0.947 | S. cerevisiae deletion strains, locus YLL026W, hits give low values 0.99 | S. cerevisiae deletion strains, locus YLL041C, strain sdh2, hits give low values 0.983 | S. cerevisiae deletion strains, locus YLR027C, strain aat2, hits give low values 0.996 | S. cerevisiae deletion strains, locus YLR039C, strain RIC1, hits give low values 0.785 | S. cerevisiae deletion strains, locus YLR058C, strain SHM2, hits give low values 0.98 | S. cerevisiae deletion strains, locus YLR102C, strain apc9, hits give low values 0.975 | S. cerevisiae deletion strains, locus YLR113W, strain HOG1, hits give low values 0.993 | S. cerevisiae deletion strains, locus YLR221C, strain rsa3, hits give low values 0.945 | S. cerevisiae deletion strains, locus YLR258W, strain gsy2, hits give low values 0.986 | S. cerevisiae deletion strains, locus YLR262C, strain YPT6 (second series), hits give low values 0.95 | S. cerevisiae deletion strains, locus YLR262C, strain YPT6, hits give low values 0.901 | S. cerevisiae deletion strains, locus YLR268W, strain sec22, hits give low values 0.995 | S. cerevisiae deletion strains, locus YLR320W, strain mms22, hits give low values 0.961 | S. cerevisiae deletion strains, locus YLR330W, strain CHS5, hits give low values 0.988 | S. cerevisiae deletion strains, locus YLR342W, strain FKS1 (second series), hits give low values 0.99 | S. cerevisiae deletion strains, locus YLR342W, strain FKS1, hits give low values 0.972 | S. cerevisiae deletion strains, locus YLR357W, strain rsc2, hits give low values 0.948 | S. cerevisiae deletion strains, locus YLR370C, strain arc18, hits give low values 0.959 | S. cerevisiae deletion strains, locus YLR371W, strain rom2, hits give low values 0.978 | S. cerevisiae deletion strains, locus YLR384C, strain iki3, hits give low values 0.987 | S. cerevisiae deletion strains, locus YLR418C, strain cdc73, hits give low values 0.97 | S. cerevisiae deletion strains, locus YML016C, strain PPZ1, hits give low values 0.994 | S. cerevisiae deletion strains, locus YML032C, strain rad52, hits give low values 1.01 | S. cerevisiae deletion strains, locus YML120C, strain ndi1, hits give low values 0.95 | S. cerevisiae deletion strains, locus YML124C, strain tub3, hits give low values 0.98 | S. cerevisiae deletion strains, locus YMR058W, strain fet3, hits give low values 0.989 | S. cerevisiae deletion strains, locus YMR078C, strain ctf18, hits give low values 0.96 | S. cerevisiae deletion strains, locus YMR125W, strain sto1, hits give low values 0.954 | S. cerevisiae deletion strains, locus YMR129W, hits give low values 0.983 | S. cerevisiae deletion strains, locus YMR205C, strain PFK2, hits give low values 0.938 | S. cerevisiae deletion strains, locus YMR223W, strain ubp8, hits give low values 0.953 | S. cerevisiae deletion strains, locus YMR231W, strain pep5, hits give low values 0.989 | S. cerevisiae deletion strains, locus YMR307W, strain GAS1, hits give low values 1.04 | S. cerevisiae deletion strains, locus YNL067W, strain RPL9B, hits give low values 0.99 | S. cerevisiae deletion strains, locus YNL071W, strain lat1, hits give low values 0.973 | S. cerevisiae deletion strains, locus YNL153C, strain GIM3, hits give low values 0.997 | S. cerevisiae deletion strains, locus YNL183C, strain NPR1, hits give low values 0.931 | S. cerevisiae deletion strains, locus YNL209W, strain ssb2, hits give low values 0.994 | S. cerevisiae deletion strains, locus YNL233W, strain BNI4, hits give low values 1 | S. cerevisiae deletion strains, locus YNL248C, strain rpa49, hits give low values 0.985 | S. cerevisiae deletion strains, locus YNL250W, strain rad50, hits give low values 0.961 | S. cerevisiae deletion strains, locus YNL271C, strain bni1, hits give low values 0.972 | S. cerevisiae deletion strains, locus YNL298W, strain CLA4, hits give low values 0.986 | S. cerevisiae deletion strains, locus YNL307C, strain MCK1, hits give low values 0.976 | S. cerevisiae deletion strains, locus YNL322C, strain KRE1 (second series), hits give low values 0.982 | S. cerevisiae deletion strains, locus YNR049C, strain mso1, hits give low values 0.985 | S. cerevisiae deletion strains, locus YNR052C, strain pop2, hits give low values 0.986 | S. cerevisiae deletion strains, locus YOL006C, strain TOP1, hits give low values 0.931 | S. cerevisiae deletion strains, locus YOL012C, strain htz1 1.85 | S. cerevisiae deletion strains, locus YOL147C, strain pex11, hits give low values 0.986 | S. cerevisiae deletion strains, locus YOR001W, strain rrp6, hits give low values 1.03 | S. cerevisiae deletion strains, locus YOR061W, strain CKA2, hits give low values 0.982 | S. cerevisiae deletion strains, locus YOR069W, strain VPS5, hits give low values 0.991 | S. cerevisiae deletion strains, locus YOR070C, strain gyp1, hits give low values 0.986 | S. cerevisiae deletion strains, locus YOR080W, strain dia2, hits give low values 0.984 | S. cerevisiae deletion strains, locus YOR083W, strain WHI5, hits give low values 0.972 | S. cerevisiae deletion strains, locus YOR106W, strain vam3, hits give low values 0.955 | S. cerevisiae deletion strains, locus YOR136W, strain idh2, hits give low values 1 | S. cerevisiae deletion strains, locus YOR144C, strain elg1, hits give low values 0.992 | S. cerevisiae deletion strains, locus YOR184W, strain ser1, hits give low values 0.962 | S. cerevisiae deletion strains, locus YOR231W, strain MKK1, hits give low values 0.977 | S. cerevisiae deletion strains, locus YOR265W, strain rbl2, hits give low values 0.988 | S. cerevisiae deletion strains, locus YOR270C, strain vph1, hits give low values 0.933 | S. cerevisiae deletion strains, locus YOR290C, strain snf2, hits give low values 0.895 | S. cerevisiae deletion strains, locus YOR316C, strain cot1, hits give low values 0.979 | S. cerevisiae deletion strains, locus YPL051W, strain arl3, hits give low values 0.983 | S. cerevisiae deletion strains, locus YPL055C, strain LGE1, hits give low values 0.991 | S. cerevisiae deletion strains, locus YPL078C, strain atp4, hits give low values 0.96 | S. cerevisiae deletion strains, locus YPL106C, strain sse1, hits give low values 0.968 | S. cerevisiae deletion strains, locus YPL240C, strain hsp82, hits give low values 0.989 | S. cerevisiae deletion strains, locus YPL241C, strain CIN2, hits give low values 0.995 | S. cerevisiae deletion strains, locus YPL256C, strain CLN2, hits give low values 0.983 | S. cerevisiae deletion strains, locus YPR119W, strain clb2, hits give low values 0.978 | S. cerevisiae deletion strains, locus YPR141C, strain kar3, hits give low values 0.961 | S. cerevisiae deletion strains, locus YPR163C, strain tif3, hits give low values 0.987 | S. cerevisiae deletion strains, locus YPR167C, strain met16, hits give low values 0.984 | S. cerevisiae deletion strains, strain wtn01, hits give low values 0.983 | S. cerevisiae strains, strain wild type, hits give low values 0.994

Source: PubChem BioAssay AID1159580 (chemical genetic matrix, 2015)
